The supplement of paper PMC11732987, “Enantioselective OTUD7B fragment discovery through chemoproteomics screening and high-throughput optimisation” (Communications Chemistry, 2025)

Columns and labels:
Assay in all cases: log2 ratio of Biotin-Ahx-Ub-VS probe labelling (fragment/DMSO); higher = less target engagement (more negative = stronger competition), active = hit call of the paper (q ≤ 0.05, log2 ratio ≤ -1)
Settings in all cases: compound concentration: 200 uM; treatment time: 3 h
[1] = target: USP34 (UniProt Q70CQ2)
How it was run: (§1)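 Labelled DUBs from HEK293T lysate were NeutrAvidin-enriched, digested with LysC and trypsin, and run by diaPASEF LC-MS/MS. Before that, each 495 µg sample in Tris/CHAPS/IGEPAL buffer with protease inhibitors was treated in triplicate with fragment at 200 µM or vehicle for 3 h, then with Biotin-Ahx-Ub-VS at 0.5 µM final for 1 h. Values are average log2 ratios of fragment over vehicle by unpaired t-test, based on global-median-normalised Spectronaut label-free quantities from proteins with ≥2 unique peptides.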

[2] = target: T1, USP36 (UniProt Q9P275)
T1 sequence (whole entry): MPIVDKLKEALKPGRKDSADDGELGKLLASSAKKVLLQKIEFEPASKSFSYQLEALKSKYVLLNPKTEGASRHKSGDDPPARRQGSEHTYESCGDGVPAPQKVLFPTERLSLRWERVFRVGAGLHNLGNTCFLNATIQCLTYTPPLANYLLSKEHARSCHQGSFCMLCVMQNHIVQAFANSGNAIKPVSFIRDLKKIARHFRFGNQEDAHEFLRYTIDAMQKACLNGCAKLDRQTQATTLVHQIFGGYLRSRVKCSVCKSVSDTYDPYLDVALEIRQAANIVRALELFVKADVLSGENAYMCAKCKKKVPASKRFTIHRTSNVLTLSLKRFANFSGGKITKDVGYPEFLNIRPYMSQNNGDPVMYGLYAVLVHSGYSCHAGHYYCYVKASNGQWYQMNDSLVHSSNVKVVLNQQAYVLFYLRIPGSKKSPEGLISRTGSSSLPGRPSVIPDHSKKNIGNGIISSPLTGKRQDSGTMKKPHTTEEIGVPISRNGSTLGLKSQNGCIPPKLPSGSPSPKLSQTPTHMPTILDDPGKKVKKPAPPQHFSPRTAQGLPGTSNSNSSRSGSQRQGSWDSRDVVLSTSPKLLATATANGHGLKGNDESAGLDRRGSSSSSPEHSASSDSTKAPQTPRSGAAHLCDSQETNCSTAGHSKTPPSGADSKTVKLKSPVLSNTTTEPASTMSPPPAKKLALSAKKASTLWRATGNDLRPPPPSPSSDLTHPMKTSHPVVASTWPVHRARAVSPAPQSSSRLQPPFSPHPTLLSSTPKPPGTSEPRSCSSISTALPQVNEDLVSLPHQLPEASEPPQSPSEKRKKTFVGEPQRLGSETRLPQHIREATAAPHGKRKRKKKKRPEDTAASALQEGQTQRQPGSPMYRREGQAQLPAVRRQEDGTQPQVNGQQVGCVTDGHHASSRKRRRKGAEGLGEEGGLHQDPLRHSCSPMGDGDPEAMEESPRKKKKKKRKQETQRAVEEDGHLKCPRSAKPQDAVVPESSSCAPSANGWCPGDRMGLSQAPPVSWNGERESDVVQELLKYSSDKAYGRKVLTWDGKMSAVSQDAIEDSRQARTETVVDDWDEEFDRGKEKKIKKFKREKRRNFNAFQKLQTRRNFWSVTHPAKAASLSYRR
How it was run: as §1

[3] = target: T2, USP38 (UniProt Q8NB14)
T2 sequence (whole entry): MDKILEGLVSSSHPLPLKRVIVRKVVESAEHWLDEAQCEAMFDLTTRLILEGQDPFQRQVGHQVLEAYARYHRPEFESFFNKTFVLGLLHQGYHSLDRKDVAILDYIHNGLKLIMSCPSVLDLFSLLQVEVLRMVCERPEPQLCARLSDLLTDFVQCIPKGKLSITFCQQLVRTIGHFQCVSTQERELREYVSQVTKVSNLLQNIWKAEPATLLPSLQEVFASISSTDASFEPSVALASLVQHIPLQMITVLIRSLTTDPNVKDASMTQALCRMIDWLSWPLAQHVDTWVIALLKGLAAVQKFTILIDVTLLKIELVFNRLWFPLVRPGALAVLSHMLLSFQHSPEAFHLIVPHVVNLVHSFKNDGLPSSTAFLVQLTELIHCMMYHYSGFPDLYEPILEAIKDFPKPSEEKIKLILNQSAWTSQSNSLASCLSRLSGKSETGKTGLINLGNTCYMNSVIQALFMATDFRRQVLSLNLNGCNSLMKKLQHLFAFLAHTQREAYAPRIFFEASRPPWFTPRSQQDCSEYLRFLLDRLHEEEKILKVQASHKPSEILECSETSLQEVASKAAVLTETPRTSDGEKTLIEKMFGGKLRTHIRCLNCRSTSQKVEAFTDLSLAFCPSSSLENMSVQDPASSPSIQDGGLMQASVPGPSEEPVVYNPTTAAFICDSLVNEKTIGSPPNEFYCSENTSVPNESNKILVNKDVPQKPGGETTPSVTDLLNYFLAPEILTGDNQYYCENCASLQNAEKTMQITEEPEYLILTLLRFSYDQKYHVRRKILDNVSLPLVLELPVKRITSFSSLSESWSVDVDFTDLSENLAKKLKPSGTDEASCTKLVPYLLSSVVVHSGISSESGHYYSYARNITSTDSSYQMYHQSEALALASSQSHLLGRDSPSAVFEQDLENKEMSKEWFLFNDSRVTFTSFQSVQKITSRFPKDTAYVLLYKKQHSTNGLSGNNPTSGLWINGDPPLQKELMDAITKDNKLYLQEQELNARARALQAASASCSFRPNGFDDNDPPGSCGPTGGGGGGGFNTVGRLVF
How it was run: as §1

[4] = target: T3, USP39 (UniProt Q53GS9)
T3 sequence (whole entry): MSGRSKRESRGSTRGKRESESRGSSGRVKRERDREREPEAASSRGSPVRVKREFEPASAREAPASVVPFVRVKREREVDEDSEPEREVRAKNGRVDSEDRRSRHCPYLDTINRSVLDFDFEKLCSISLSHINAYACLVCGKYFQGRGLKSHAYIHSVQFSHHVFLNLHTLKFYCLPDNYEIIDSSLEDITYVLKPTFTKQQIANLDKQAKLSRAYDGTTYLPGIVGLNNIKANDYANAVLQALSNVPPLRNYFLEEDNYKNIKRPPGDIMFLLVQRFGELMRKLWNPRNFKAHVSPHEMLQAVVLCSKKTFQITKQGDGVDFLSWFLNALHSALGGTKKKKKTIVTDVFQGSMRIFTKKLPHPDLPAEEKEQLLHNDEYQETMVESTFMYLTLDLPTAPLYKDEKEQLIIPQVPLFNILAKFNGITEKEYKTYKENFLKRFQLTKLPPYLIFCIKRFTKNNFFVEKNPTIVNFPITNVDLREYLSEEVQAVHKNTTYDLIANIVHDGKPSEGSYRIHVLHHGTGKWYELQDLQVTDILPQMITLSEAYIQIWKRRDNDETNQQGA
How it was run: as §1

[5] = target: T4, USP4 (UniProt Q13107)
T4 sequence (whole entry): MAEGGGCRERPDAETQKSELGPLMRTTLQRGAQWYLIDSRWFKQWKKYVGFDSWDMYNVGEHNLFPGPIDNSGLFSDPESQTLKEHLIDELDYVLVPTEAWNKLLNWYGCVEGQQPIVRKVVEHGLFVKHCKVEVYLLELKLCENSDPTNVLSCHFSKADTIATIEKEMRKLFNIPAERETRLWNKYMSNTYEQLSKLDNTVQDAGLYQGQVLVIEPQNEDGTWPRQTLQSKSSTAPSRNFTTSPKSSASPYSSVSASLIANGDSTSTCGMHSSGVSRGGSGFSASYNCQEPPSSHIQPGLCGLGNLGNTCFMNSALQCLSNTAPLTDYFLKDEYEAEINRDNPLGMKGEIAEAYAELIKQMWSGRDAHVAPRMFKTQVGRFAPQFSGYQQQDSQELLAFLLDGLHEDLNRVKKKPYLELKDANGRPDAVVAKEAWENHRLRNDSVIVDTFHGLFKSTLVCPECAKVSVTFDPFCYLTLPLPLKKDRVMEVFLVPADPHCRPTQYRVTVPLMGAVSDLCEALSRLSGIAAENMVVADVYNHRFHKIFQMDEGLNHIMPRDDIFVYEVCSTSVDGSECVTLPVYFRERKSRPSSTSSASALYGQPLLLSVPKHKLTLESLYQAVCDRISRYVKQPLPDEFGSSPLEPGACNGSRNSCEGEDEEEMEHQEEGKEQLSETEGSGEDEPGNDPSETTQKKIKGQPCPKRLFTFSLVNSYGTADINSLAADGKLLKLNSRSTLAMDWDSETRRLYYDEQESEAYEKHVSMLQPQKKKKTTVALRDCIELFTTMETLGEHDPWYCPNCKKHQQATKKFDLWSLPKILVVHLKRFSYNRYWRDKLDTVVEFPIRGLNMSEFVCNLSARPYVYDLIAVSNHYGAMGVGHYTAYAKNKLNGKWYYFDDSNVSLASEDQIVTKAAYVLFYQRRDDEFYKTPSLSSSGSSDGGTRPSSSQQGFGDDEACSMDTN
How it was run: as §1

Measured: log2 ratio of Biotin-Ahx-Ub-VS probe labelling

Sequence of USP34 (Q70CQ2 whole entry, the tested form may be a part): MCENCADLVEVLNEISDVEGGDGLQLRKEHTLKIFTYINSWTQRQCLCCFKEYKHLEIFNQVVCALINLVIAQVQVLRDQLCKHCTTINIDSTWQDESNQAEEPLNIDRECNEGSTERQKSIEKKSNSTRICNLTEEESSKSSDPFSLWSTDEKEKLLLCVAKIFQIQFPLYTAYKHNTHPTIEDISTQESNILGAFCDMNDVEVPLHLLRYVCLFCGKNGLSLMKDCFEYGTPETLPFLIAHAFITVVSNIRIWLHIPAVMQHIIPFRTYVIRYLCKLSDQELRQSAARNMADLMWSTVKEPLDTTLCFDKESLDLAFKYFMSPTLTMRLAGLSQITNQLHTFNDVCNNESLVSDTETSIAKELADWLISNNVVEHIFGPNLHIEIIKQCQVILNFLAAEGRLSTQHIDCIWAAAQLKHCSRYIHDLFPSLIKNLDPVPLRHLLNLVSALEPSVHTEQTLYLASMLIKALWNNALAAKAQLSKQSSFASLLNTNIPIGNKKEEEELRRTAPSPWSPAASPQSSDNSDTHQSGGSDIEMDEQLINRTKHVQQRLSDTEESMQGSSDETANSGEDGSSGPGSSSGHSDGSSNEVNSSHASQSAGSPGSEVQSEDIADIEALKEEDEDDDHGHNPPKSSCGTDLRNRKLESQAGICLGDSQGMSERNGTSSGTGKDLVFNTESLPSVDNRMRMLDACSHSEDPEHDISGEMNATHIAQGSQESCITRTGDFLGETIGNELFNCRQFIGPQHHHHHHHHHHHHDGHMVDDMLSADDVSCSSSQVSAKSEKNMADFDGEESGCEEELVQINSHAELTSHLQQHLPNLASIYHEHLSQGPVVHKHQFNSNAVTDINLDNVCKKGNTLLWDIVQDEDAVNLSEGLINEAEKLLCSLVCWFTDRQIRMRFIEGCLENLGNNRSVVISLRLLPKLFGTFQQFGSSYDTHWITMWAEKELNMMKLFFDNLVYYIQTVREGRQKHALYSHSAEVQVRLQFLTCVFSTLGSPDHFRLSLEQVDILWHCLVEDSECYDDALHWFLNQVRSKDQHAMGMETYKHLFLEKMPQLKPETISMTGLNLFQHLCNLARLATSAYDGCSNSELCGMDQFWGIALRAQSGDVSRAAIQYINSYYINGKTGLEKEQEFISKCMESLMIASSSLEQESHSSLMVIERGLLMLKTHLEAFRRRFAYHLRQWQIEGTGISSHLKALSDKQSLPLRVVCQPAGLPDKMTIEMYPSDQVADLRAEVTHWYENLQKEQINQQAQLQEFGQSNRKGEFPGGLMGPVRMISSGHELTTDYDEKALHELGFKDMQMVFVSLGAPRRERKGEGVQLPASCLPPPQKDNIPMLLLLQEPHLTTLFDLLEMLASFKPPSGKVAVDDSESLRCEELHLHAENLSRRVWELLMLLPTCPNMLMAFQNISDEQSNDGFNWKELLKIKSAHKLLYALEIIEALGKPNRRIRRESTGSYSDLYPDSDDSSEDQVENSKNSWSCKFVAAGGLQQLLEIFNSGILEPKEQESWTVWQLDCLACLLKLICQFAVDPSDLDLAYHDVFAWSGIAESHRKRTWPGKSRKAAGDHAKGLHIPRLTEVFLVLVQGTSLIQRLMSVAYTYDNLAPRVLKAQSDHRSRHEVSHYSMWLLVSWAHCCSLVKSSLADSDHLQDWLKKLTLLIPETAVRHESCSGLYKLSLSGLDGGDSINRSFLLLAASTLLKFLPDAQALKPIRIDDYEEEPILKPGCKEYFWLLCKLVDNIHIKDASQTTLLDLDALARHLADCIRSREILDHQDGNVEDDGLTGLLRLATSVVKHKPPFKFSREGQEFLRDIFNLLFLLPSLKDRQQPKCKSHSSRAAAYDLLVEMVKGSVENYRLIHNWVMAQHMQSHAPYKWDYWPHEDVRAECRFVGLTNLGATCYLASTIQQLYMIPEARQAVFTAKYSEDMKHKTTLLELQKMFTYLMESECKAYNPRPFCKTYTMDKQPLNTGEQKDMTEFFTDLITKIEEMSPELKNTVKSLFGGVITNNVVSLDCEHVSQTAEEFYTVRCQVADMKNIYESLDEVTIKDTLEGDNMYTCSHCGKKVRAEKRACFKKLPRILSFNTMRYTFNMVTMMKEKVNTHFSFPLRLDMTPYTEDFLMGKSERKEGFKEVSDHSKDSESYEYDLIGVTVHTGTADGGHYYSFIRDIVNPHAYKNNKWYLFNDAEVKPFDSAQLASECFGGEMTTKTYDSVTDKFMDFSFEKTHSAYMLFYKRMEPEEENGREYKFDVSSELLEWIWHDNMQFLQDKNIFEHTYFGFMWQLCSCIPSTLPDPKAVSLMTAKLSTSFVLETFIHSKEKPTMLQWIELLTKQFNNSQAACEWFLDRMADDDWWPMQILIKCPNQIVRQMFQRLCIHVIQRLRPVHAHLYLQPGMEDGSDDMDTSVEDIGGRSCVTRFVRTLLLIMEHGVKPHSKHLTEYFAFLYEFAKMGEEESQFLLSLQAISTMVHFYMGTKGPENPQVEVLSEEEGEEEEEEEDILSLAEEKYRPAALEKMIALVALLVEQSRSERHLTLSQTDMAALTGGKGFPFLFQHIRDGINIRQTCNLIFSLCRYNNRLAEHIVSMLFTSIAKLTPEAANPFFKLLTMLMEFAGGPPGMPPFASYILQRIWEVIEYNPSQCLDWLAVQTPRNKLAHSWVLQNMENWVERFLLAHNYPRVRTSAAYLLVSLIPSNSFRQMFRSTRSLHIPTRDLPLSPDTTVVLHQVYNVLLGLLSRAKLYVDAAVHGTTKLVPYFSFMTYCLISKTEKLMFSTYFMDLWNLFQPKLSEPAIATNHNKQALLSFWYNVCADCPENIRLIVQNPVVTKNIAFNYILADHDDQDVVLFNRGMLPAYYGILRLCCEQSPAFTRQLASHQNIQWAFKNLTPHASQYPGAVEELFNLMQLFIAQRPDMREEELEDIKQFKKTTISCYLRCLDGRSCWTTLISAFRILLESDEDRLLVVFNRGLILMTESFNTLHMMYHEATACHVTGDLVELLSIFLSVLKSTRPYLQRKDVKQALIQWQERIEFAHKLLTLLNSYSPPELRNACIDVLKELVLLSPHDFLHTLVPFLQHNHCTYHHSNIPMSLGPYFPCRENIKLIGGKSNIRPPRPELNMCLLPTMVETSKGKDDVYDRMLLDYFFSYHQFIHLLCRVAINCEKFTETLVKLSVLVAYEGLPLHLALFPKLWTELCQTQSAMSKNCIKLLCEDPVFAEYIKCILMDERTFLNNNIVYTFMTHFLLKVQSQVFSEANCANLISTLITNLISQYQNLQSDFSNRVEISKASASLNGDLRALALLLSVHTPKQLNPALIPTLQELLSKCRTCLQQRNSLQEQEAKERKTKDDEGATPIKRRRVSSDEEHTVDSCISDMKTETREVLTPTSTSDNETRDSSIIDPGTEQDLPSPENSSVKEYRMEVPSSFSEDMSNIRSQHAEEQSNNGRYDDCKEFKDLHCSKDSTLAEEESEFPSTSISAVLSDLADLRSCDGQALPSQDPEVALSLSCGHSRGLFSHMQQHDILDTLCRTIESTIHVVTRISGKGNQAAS

Cc1ccc(CN(C)C(=O)CCl)o1
inactive: [1] -0.0329 | [2] 0.0474 | [3] -0.0916 | [4] 0.287 | [5] 0.0471
